Drawing on PubChem BioAssay (Tox21), this text covers Potency and outcome for ten molecules.

Structures are written as SMILES. “And” between values parts separate entries of the source, which are not always exact repeats. Equal values may be shown once. Inconclusive results are not listed. Some structures have more than one record in an assay (separate samples or runs), and their calls can disagree. The source made the active and inactive calls. Unless noted, calls come from the whole dose curve; as a rule, active = well fitted curve in the direction sought with a large enough effect in the repeat runs; inconclusive = weak or mixed curves; inactive = no such curve, though single readings can be large; an effect the other way counts as inactive or inconclusive.

Test [1] is described as follows: qHTS assay to identify aromatase inhibitors - cell viability counter screen (AID 743084).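 Note: cells stimulated with testosterone during compound exposure; nearly all actives have a fitted effect of over 55% in size.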 Note: potency is the fitted concentration of half-maximal effect.
The target of test [2] is Aryl hydrocarbon receptor (Homo sapiens) (UniProt P35869). In words: qHTS assay to identify small molecule that activate the aryl hydrocarbon receptor (AhR) signaling pathway (AID 743085).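 For activation: HG2L7.5c1 human HepG2 liver cells with stably integrated DRE-driven firefly reporter; series mostly up to about 70 µM.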 Note: nearly all actives have a fitted effect of over 15% in size. Note: potency is the fitted concentration of half-maximal effect. The method in brief:
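A multiplexed format paired cell viability (CellTiter-Fluor fluorescence) with AhR-dependent luciferase output (ONE-Glo luminescence) in the same wells of HepG2 DRE-luc cells after 24 h compound exposure at 37C.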
On the technique in general: In qHTS, concentration-response curves come from the screen itself.

The nature of test [3]: qHTS assay to identify small molecule antagonists of the peroxisome proliferator-activated receptor gamma (PPARg) signaling pathway - cell viability counter screen (AID 743194). Note: nearly all actives have a fitted effect of over 55% in size. The conditions noted are these: Potency: co-treated with 50 nM rosiglitazone unless noted. The method in brief: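 Cytotoxicity counter screen in PPARg-bla HEK293H cells, same wells as reporter assay. Compounds plus 50 nM rosiglitazone (final) for 17 h at 37 C, then viability read by CellTiter-Glo luminescence.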

The nature of test [4]: qHTS assay for small molecule agonists of the antioxidant response element (ARE) signaling pathway (AID 743202; active = well fitted activation curve with a large enough effect in the signal ratio in the repeat runs, not every such curve was filed as active; the % refers to the signal ratio; note: potency is the fitted concentration of half-maximal effect). The method in brief: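 HepG2 ARE-bla cells; 16 h treatment at 37 C; FRET-based beta-lactamase fluorescence read after 2 h substrate incubation at room temperature.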
Test [5] is described as follows: qHTS assay for small molecule agonists of the antioxidant response element (ARE) signaling pathway - cell viability counter screen (AID 743203; calls by dose curve; note: nearly all actives have a fitted effect of over 55% in size; note: potency is the fitted concentration of half-maximal effect). In short, it runs like this:
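Luminescence read-out (CellTiter-Glo, 30 min at room temperature) measured cell viability in the same wells as the ARE beta-lactamase reporter. HepG2 ARE-bla cells were treated with compounds for 16 hrs at 37C/5% CO2.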

Test [6] is described as follows: qHTS assay for small molecule activators of the heat shock response signaling pathway - cell viability counter screen (AID 743209). Note: nearly all actives have a fitted effect of over 50% in size. Note: potency is the fitted concentration of half-maximal effect. The method in brief: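 HSE-bla HeLa; 1500 cells/well; overnight 37 C, 5% CO2; compound 5 h 37 C; LiveBLAzer B/G substrate 2.5 h RT; CellTiter-Glo 30 min RT; luminescence.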
Test [7] can be described thus: qHTS assay for small molecule activators of the heat shock response signaling pathway (AID 743210; active = well fitted activation curve with a large enough effect in the signal ratio in the repeat runs, with a control signal flat, not every such curve was filed as active; the % refers to the signal ratio;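 note: HeLa cells with beta-lactamase reporter driven by heat shock elements; series mostly up to about 63 µM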). In short, it runs like this: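 Following overnight attachment, HSE-bla HeLa cells received test compounds for 5 h at 37 C; beta-lactamase activity was then detected via FRET substrate fluorescence.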
A short description of test [8]: qHTS assay to identify small molecule agonists of the peroxisome proliferator-activated receptor delta (PPARd) signaling pathway - cell viability counter screen (AID 743211). Note: nearly all actives have a fitted effect of over 55% in size. Note: potency is the fitted concentration of half-maximal effect. In short, it runs like this:
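Tox21 library compounds, delivered in DMSO, were incubated 17 h with PPARd-bla HEK293H cells; cytotoxicity was taken from CellTiter-Glo luminescence read 30 min after reagent addition.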

A short description of test [9]: qHTS assay to identify small molecule antagonists of the peroxisome proliferator-activated receptor delta (PPARd) signaling pathway - cell viability counter screen (AID 743213). Note: nearly all actives have a fitted effect of over 50% in size. Note: potency is the fitted concentration of half-maximal effect. In short, it runs like this: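 HEK293H cells with the PPARd UAS-bla reporter, co-treated 17 h at 37 C with compounds and L165041 (300 nM final), were lysed with CellTiter-Glo. Luminescence indicated viable cell content.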

Test [10] is described as follows: qHTS assay to identify small molecule agonists of the farnesoid-X-receptor (FXR) signaling pathway - cell viability counter screen (AID 743218). Note: nearly all actives have a fitted effect of over 45% in size. Note: potency is the fitted concentration of half-maximal effect. In short, it runs like this:
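Luminescence from CellTiter-Glo, read after 30 min at RT, reports viability of GeneBLAzer FXR-UAS-bla HEK 293T cells treated 16 h with compounds in the wells used for the beta-lactamase reporter.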

The nature of test [11]: qHTS assay to identify small molecule antagonists of the farnesoid-X-receptor (FXR) signaling pathway - cell viability counter screen (AID 743221; active = well fitted cell-killing curve with a large enough effect in the repeat runs, not every such curve was filed as active; note: nearly all actives have a fitted effect of over 50% in size; note: potency is the fitted concentration of half-maximal effect). The method in brief:
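Cytotoxicity is taken from ATP luminescence (CellTiter-Glo, 30 min, room temperature) in FXR-bla HEK 293T cells previously incubated 16 h at 37 C with compound and chenodeoxycholic acid at 50 uM final.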

Test [12] deals with Vitamin D3 receptor (Homo sapiens) (UniProt P11473). In words: qHTS assay to identify small molecule agonists of the vitamin D receptor (VDR) signaling pathway (AID 743222; calls by dose curve). The method in brief: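 Beta-lactamase reporter readout (LiveBLAzer B/G FRET, 2 h RT) in VDR-bla cells after 16 h compound treatment at 37C, 5% CO2; cells pre-incubated 4 h before pin transfer of DMSO solutions.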
Vitamin D3 receptor (Homo sapiens), sequence (P11473 whole entry, looked up): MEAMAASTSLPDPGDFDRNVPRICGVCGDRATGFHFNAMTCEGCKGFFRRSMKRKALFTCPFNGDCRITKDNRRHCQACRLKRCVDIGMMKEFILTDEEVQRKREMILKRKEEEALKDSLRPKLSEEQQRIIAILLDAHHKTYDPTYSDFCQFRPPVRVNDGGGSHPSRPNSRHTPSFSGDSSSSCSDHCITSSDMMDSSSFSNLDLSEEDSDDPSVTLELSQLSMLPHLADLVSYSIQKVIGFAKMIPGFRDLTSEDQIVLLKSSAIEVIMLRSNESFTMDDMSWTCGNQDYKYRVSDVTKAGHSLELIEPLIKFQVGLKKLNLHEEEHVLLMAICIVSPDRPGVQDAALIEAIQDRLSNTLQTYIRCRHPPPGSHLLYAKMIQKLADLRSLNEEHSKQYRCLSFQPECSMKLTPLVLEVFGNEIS

The target is the same in test [13]. In words: qHTS assay to identify small molecule antagonists of the vitamin D receptor (VDR) signaling pathway (AID 743223; active = well fitted inhibition curve with a large enough effect in the signal ratio in the repeat runs, not every such curve was filed as active; the % refers to the signal ratio; note: potency is the fitted concentration of half-maximal effect). The method in brief: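 Quantitative HTS in VDR-bla reporter cells stimulated with 1alpha,25-dihydroxyvitamin D3, 3 nM final. Compound exposure 16 h, 37C, 5% CO2. Read-out: beta-lactamase FRET substrate fluorescence, 2 h RT.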
Test [14] addresses Peroxisome proliferator-activated receptor gamma (Homo sapiens) (UniProt P37231). In words: qHTS assay to identify small molecule agonists of the peroxisome proliferator-activated receptor gamma (PPARg) signaling pathway (AID 743094; active = well fitted activation curve with a large enough effect in the signal ratio in the repeat runs, not every such curve was filed as active; the % refers to the signal ratio). The method in brief:
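HEK293H PPARg-bla cells, 5 h settle at 37C/5% CO2; compound (DMSO) 17 h, 37C; B/G FRET substrate 1 h RT; fluorescence intensity read-out. qHTS format.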

For test [15] the target is unchanged. The test is described as follows: qHTS assay to identify small molecule antagonists of the peroxisome proliferator-activated receptor gamma (PPARg) signaling pathway (AID 743191; calls by dose curve; note: series mostly up to about 63 µM; nearly all actives have a fitted effect of over 30% in size). The method in brief: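 GeneBLAzer PPARg UAS-bla HEK293H cells, 5 h post-plating, exposed to compounds 17 h at 37C. LiveBLAzer B/G FRET substrate added for 1 h at room temperature; beta-lactamase reporter read by fluorescence intensity.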

A short description of test [16]: qHTS assay to identify small molecule that activate the aryl hydrocarbon receptor (AhR) signaling pathway - cell viability counter screen (AID 743086). Note: nearly all actives have a fitted effect of over 45% in size. Note: potency is the fitted concentration of half-maximal effect. In short, it runs like this: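 HepG2-AhR-luc (HG2L7.5c1) cells, 4000/well, treated 24 h at 37 C with compound; viability measured as CellTiter-Fluor fluorescence after 30 min in the same wells as the luciferase read.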

For test [17], the target named is Peroxisome proliferator-activated receptor delta (Homo sapiens) (UniProt Q03181). In words: qHTS assay to identify small molecule agonists of the peroxisome proliferator-activated receptor delta (PPARd) signaling pathway (AID 743212; calls by dose curve). The method in brief:
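Tox21 library screened in GeneBLAzer PPARd UAS-bla HEK293H cells. After compound treatment at 37 C, a FRET-based beta-lactamase substrate was applied for 2 h and fluorescence recorded.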

Test [18] has the same target. The test is described as follows: qHTS assay to identify small molecule antagonists of the peroxisome proliferator-activated receptor delta (PPARd) signaling pathway (AID 743215; active = well fitted inhibition curve with a large enough effect in the signal ratio in the repeat runs, not every such curve was filed as active; the % refers to the signal ratio;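 note: cells stimulated with agonist L165041 at 300 nM final during compound exposure; series mostly up to about 62 µM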). The method in brief:
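HEK293H GeneBLAzer PPARd UAS-bla reporter cells; cpd + L165041 300 nM final, 17 h 37 C; LiveBLAzer B/G FRET substrate 2 h RT; fluorescence intensity read-out. Antagonist mode.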

In test [19] the target is Bile acid receptor (Homo sapiens) (UniProt Q96RI1). In words: qHTS assay to identify small molecule antagonists of the farnesoid-X-receptor (FXR) signaling pathway (AID 743217; active = well fitted inhibition curve with a large enough effect in the signal ratio in the repeat runs, not every such curve was filed as active; the % refers to the signal ratio). In short, it runs like this:
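Read-out: beta-lactamase FRET fluorescence (LiveBLAzer B/G substrate, 2 h, room temperature) in GeneBLAzer FXR-UAS-bla HEK 293T cells. Compounds were co-dosed with 50 uM chenodeoxycholic acid (final) and incubated 16 h at 37 °C.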

For test [20] the target is unchanged. In words: qHTS assay to identify small molecule agonists of the farnesoid-X-receptor (FXR) signaling pathway (AID 743220; active = well fitted activation curve with a large enough effect in the signal ratio in the repeat runs, not every such curve was filed as active; the % refers to the signal ratio). The method in brief: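 FXR-UAS-bla HEK 293T cells carrying a UAS-driven beta-lactamase reporter were plated for 5 h at 37C/5% CO2, then exposed to DMSO-dissolved Tox21 10K compounds for 16 h at 37C. A LiveBLAzer B/G FRET substrate was loaded for 2 h at room temperature before fluorescence reading.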

Peroxisome proliferator-activated receptor delta (Homo sapiens), sequence (Q03181 whole entry, looked up): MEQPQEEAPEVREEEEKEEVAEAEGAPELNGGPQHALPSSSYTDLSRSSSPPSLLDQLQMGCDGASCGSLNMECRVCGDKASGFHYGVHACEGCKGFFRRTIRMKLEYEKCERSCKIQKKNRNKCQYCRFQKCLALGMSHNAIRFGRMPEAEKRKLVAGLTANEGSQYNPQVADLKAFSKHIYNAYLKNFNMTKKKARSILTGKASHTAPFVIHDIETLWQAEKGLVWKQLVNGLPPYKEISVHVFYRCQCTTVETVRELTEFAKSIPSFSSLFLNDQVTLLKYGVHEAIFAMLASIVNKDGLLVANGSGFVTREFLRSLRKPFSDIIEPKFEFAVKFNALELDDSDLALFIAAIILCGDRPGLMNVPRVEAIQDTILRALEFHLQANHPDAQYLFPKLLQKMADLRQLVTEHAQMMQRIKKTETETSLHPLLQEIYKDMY
Peroxisome proliferator-activated receptor gamma (Homo sapiens), sequence (P37231 whole entry, looked up): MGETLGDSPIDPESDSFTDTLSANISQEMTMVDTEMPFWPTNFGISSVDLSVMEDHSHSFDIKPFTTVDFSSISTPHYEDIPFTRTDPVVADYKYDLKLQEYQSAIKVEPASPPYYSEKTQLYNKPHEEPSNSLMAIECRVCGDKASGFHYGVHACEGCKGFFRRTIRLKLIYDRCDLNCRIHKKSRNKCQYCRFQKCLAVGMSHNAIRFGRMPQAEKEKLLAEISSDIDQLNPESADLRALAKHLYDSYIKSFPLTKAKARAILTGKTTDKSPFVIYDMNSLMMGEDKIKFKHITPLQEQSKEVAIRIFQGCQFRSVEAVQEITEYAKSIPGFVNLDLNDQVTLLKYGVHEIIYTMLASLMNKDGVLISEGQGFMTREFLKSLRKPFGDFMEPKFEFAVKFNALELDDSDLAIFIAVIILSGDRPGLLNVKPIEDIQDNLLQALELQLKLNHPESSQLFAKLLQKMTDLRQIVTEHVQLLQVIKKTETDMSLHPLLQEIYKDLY
Bile acid receptor (Homo sapiens), sequence (Q96RI1 whole entry, looked up): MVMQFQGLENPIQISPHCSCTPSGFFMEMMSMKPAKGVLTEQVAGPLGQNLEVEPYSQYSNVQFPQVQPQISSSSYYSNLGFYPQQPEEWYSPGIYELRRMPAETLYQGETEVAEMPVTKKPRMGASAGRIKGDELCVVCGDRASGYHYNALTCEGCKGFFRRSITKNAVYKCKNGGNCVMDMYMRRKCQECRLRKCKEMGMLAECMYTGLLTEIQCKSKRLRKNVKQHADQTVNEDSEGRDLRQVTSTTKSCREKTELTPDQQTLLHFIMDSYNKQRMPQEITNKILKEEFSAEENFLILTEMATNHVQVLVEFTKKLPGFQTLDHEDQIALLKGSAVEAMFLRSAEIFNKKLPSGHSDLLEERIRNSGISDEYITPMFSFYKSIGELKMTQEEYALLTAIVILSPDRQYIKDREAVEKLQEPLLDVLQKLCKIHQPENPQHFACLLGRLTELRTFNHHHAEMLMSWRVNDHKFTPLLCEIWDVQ
Aryl hydrocarbon receptor (Homo sapiens), sequence (P35869 whole entry, looked up): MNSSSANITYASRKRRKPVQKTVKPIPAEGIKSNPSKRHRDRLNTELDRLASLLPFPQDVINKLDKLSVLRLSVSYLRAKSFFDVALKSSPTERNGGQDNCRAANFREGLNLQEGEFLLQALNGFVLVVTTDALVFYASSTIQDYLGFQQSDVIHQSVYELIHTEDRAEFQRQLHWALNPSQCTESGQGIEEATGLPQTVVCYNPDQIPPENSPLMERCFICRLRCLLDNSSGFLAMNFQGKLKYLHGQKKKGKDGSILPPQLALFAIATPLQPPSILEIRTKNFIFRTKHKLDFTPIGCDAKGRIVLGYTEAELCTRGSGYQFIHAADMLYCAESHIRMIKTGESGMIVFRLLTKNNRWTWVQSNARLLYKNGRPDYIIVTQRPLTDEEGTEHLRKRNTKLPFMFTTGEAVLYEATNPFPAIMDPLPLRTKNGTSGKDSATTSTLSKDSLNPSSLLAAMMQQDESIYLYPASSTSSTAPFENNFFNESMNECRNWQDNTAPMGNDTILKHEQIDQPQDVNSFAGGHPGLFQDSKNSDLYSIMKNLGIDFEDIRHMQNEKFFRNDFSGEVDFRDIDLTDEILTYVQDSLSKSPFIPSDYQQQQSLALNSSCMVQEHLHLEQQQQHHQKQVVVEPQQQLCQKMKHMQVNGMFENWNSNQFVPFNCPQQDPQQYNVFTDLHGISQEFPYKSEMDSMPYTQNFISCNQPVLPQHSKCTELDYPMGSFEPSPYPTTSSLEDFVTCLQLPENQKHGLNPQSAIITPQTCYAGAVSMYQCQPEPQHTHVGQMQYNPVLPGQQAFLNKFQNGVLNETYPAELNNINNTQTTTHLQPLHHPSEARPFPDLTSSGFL

Take `CCCCCCCCn1cc[n+](C)c1`: the Potency entry in test [1], in test [2], in [3], in test [5], in test [6] and in [8] was “inactive” throughout. For the same molecule, the Potency entry in test [9], in [10], in test [11] and in [13] was “inactive” throughout. The Potency in test [4] is 4.32 µM (active) and 5.49 µM (active). The molecule was called inactive in test [7] and in [12].
In the case of `O=C(O)c1nc(Cl)ccc1Cl`, the Potency entry in test [1], in [3], in [4], in test [5], in [6] and in [8] was “inactive” each time. Also, the Potency entry in test [9], in test [10] and in test [11] was “inactive” throughout. For the same molecule, in test [2], the Potency was 22.4 µM (active) and inactive. Further, the molecule was classed as inactive in test [7].
Regarding `Nc1ccccc1`, the Potency result in test [1], in test [15], in test [3], in [4], in [5] and in [6] was “inactive” throughout. Further, the Potency result in test [8], in test [9], in test [10], in [11] and in test [13] was “inactive” in each case. The outcome in [14], in test [7] and in [12] was inactive.
As for `CC[N+]1(C)CCCC1`, the Potency entry in test [1], in test [2], in test [4], in [5], in [6] and in test [8] was “inactive” each time. For the same molecule, the Potency entry in [9], in [10] and in test [11] was “inactive” throughout. For the same molecule, the molecule was called inactive in test [7].
Consider `CCCCn1cc[n+](C)c1`, for which the Potency result in [1], in test [2], in test [3], in test [4], in test [5] and in test [6] was “inactive” in each case. Moreover, the Potency entry in [8], in test [9], in [10] and in [11] was “inactive” throughout.
Take `CCCCCCCCCCCCCCCCn1cc[n+](C)c1`: the Potency entry in test [2] and in [15] was “inactive” throughout. For the same molecule, the Potency in test [16] was 62.4 µM (active) and inactive and 30.7 µM (active); in [10], “inactive and 44 µM (active) and 21.9 µM (active)”; in [13] it was 15.5 µM (active). The call in test [14], in [7], in [17], in [18] and in test [12] was inactive.
`O=[N+]([O-])O`: the Potency result in [1], in test [2], in test [4], in [5], in test [6] and in test [8] was “inactive” each time. The Potency entry in test [9], in test [10] and in test [11] was “inactive” in each case.
In the case of `Oc1cccc2cccnc12`, the Potency in test [1] is 1.38 µM (active) and 686 nM (active); in [4], 6.14 µM (active) and 25.9 µM (active) and inactive; in test [5] it was “inactive and 4.33 µM (active)”; in [6], 876 nM (active) and inactive and 710 nM (active); in test [8], 414 nM (active) and 155 nM (active) and inactive; in test [9], 521 nM (active) and 155 nM (active). Also, the Potency result was “inactive and 949 nM (active)” in test [10]; 776 nM [cytotoxic] (active) and inactive in [11]. The molecule was called inactive in test [7] and in [12]. Further, the Potency result in test [13] was “inactive”.
As to `CCC(=O)C(CC(C)N(C)C)(c1ccccc1)c1ccccc1` (stereo not drawn), the Potency entry in test [2], in [15], in test [5], in test [6], in test [19] and in test [10] was “inactive” in each case. Besides, in test [11], the Potency entry is “inactive”. The outcome in [14], in [7], in test [18] and in test [20] was inactive. In addition, the Potency result in test [9] is “inactive and 37.4 µM (active)”.
For `CCCC[n+]1ccccc1C`, the Potency entry in test [1], in test [5], in test [6], in test [8], in [9] and in test [10] was “inactive” in each case. In addition, the Potency entry in test [11] is “inactive”. Besides, the result in test [7] was inactive.
